Source: the supplement of paper PMC11482750
± gives the standard deviation of the averaged measurements.

Each target was assayed with CCC1CCC(=O)O1 [γ-hexalactone] (assay: control-subtracted net OSN firing rate; higher = stronger neuronal activation). Conditions: odorant dilution (vol/vol): 1/100.
Protocol: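 Single sensillum recordings from olfactory sensory neurons. The neurons sit in the maxillary palp or antennal sensilla of D. melanogaster (wild type, mutants, or at1 empty-neuron lines expressing Or42a homologs or the A181D S307P mutant) and of four Scaptomyza species. Each odorant was given as a 1 s pulse from 20 µl loaded on filter paper at 1:100 vol/vol, diluted in mineral oil (γ-hexalactone in DMSO). Spikes were counted in a 0.5 s window starting 0.2 s after onset, background was subtracted, the count was doubled, and the mean solvent-control response was subtracted.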

Canton-S ab8b and Canton-S pb3a are within error of each other in “control-subtracted net OSN firing rate” value: 10 ± 5.8 spikes/s for the first, -1.14 ± 8.2 spikes/s for the second.

Or67dGal4, UAS-Dmel Or42a at1 and Or67dGal4; UAS-A181D S301P at1 are within error of each other in “control-subtracted net OSN firing rate” value: 79 ± 40 spikes/s for the first, 42.6 ± 20 spikes/s for the second.

Canton-S ab10b and Canton-S at4b are within error of each other in “control-subtracted net OSN firing rate” value: -0.2 ± 5.2 spikes/s for the first, -2 ± 13 spikes/s for the second.

Canton-S at4a and Canton-S ab1c are within error of each other in “control-subtracted net OSN firing rate” value: -3 ± 3.5 spikes/s for the first, 1.5 ± 4.2 spikes/s for the second.
